# Out of some 48,000 compounds screened, about 13,000 (27%) showed an effect of 50% or more. This is one part of the list.
# Test system: Wolbachia pipientis
# Experiment: Anti-Wolbachia Cell-Based Screen
# Format: functional
# Design: scale not given: in the data most compounds retested in dose-response had high values
# Conditions: 5 µM
row,Compound,Percent Effect [%]
1,CC(=O)Nc1ncc(S(=O)(=O)Nc2ccc(F)cc2)s1,1.75
2,CC(C)=CCN1CCC2(CC1)CC(=O)N(Cc1cc(F)cc(F)c1)C2,132.9
3,Cc1ccc(CNc2ccc(C(=O)N3CCNC(=O)C3)cn2)cc1,3.114
4,CCC(NC(=O)CS(=O)(=O)C1CCCC1)c1cc(F)ccc1F (stereo not drawn),-16.07
5,Cc1cc(C(=O)N2CCCC2c2nc(C)cc(O)n2)on1 (stereo not drawn),93.31
6,O=C(NCC1CCOC1)c1cc(-c2ccccc2Cl)[nH]n1 (stereo not drawn),-16.18
7,CCN(CC)c1ccc(NS(=O)(=O)c2cnn(C)c2)cn1,-7.679
8,CS(=O)(=O)NC[C@]12COC[C@H]1CN(C(=O)c1ccncn1)C2,0.7032
9,Cc1cccc(-c2ccc(C(=O)NCC3CCCO3)c(=O)[nH]2)c1 (stereo not drawn),118.6
10,CCC(Nc1nccc(C2CCCC2)n1)c1ncccc1C (stereo not drawn),-9.409
11,Cc1nc(C)c(S(=O)(=O)NC(=O)c2ccsc2)s1,101.1
12,CCS(=O)(=O)CC(=O)NC1(c2ccc(Cl)c(Cl)c2)CC1,-4.937
13,O=C(c1ccc(-c2cccs2)cc1F)N1CCN(CCO)CC1,-12.79
14,O=c1cc(-c2ccncc2)nc(-c2ccc(CN3CC[C@@H](O)C3)cc2)[nH]1,1.525
15,CCOC(C)c1noc(CN2CCNCC2)n1 (stereo not drawn),-2.697
16,Cc1ccc(N(CC(=O)NCc2nnc3n2CCC3)S(C)(=O)=O)cc1,-5.606
17,CC(C)c1nc2n(n1)CC(NCC(=O)N(C)Cc1cccs1)CC2 (stereo not drawn),-0.7675
18,CCc1ncc(-c2cn(CCSc3ncn[nH]3)nn2)cn1,-12.01
19,Cc1ccc(-c2noc(CN3CCOC(Cn4cncn4)C3)n2)cc1 (stereo not drawn),-2.106
20,CC(O)CNc1nc(-c2cccnc2)nc2c1CCC2 (stereo not drawn),-9.754
21,CCCS(=O)(=O)N1CCC(c2ccc(OC)cc2)CC1,-3.773
22,CC(CC(=O)NS(C)(=O)=O)C1CCCCC1 (stereo not drawn),81.01
23,Cc1ccc(C(=O)N2CCSCC2)cc1N1CCNC1=O,-1.525
24,Cc1nc(CC(=O)N2CCOC(c3nc(C(C)(C)C)n[nH]3)C2)cs1 (stereo not drawn),-6.24
25,CCCn1cnnc1CN(C)C(=O)CCC(=O)Nc1cc(C)ccc1F,-24.09
26,Cc1n[nH]c(C)c1S(=O)(=O)N1CCC(Oc2cnccn2)CC1,120.8

row,Compound,Percent Effect [%]
1,Cc1cc(-c2nccs2)nc(C2CCN(Cc3ccc(F)cc3)CC2)n1.Cl,104.7
2,Fc1ccc(OC2CCN(CCn3cncn3)CC2)cc1,1.97
3,COc1cc(NC(=O)N(C)Cc2ccc(Br)o2)ncn1,1.624
4,Cn1ncnc1NS(=O)(=O)c1ccc(F)cc1Cl,-0.8831
5,CS(=O)(=O)N1CCCn2nc(CNc3ncccn3)cc2C1,-7.874
6,Cc1cc(C)n(CC2CCCCN2CC(=O)N(C)Cc2ccco2)n1 (stereo not drawn),-0.03535
7,CC(=O)c1c[nH]c(C(=O)N2CCN(C(C(N)=O)c3ccccc3)CC2)c1 (stereo not drawn),-4.109
8,CC[C@@]1(O)CCN(C(=O)c2ccc(SC)cc2)C[C@H]1O,-2.102
9,O=C(Nc1ccc(-c2csnn2)cc1)N1CCN2CCCCC2C1 (stereo not drawn),5.858
10,CCOCC(=O)NC1(c2cccc(Br)c2)CC1,-23.15
11,Cc1cc2[nH]c(CN3CCOC(c4ccc(Cl)cc4)C3)cc(=O)n2n1 (stereo not drawn),-2.359
12,Oc1cc(CNCCCN2CCCC2)nc2ccc(F)cc12,15.84
13,CSc1ccc(CN2CCC(CCC(=O)Nc3ccccc3)CC2)cc1,8.024
14,COCc1nn(CC2CC2)c2c1CN(Cc1cncn1C)CC2.O=C(O)C(F)(F)F,-13.43
15,O=C(O)C(F)(F)F.O=C(c1cscn1)N1CC[C@@H]2[C@@H]1CCN2CC1CCOC1 (stereo partly drawn),116.3
16,Cc1noc(C)c1CCN1CCCC1c1nc2cc(F)ccc2[nH]1 (stereo not drawn),-25.67
17,CC(=O)N1CCOC(c2c(C(=O)NC(C)(C)C)sc3ccccc23)C1 (stereo not drawn),161.4
18,O=C(O)C(F)(F)F.c1csc(CN2Cc3nccn3CC(Cn3cncn3)C2)c1 (stereo not drawn),90.09
19,CCCn1nc(C)c(CNC(=O)C2COc3ccc(OC)cc3C2)c1C (stereo not drawn),-13.51
20,Cc1cc(CNC(=O)Cc2cccs2)ccc1S(C)(=O)=O,-11.25
21,CN1CCC(CN2CCC3(CCCN(Cc4ccoc4)C3)C2=O)CC1.O=C(O)C(F)(F)F.O=C(O)C(F)(F)F (stereo not drawn),107.1
22,O=C(c1ccc[nH]1)N(Cc1ccc(O)cc1)CC1CC1,-7.123
23,COc1c(CNCCC(=O)NC2CCCCC2)c(C(C)C)nn1C,109.1
24,CSc1ccc(C(=O)N2CC(=O)N(Cc3ccccc3)CC(O)C2)cc1 (stereo not drawn),97.14
25,Cc1nc(CCCNC(=O)Nc2cc(F)cc(F)c2)n[nH]1,105.8
26,COc1ccc(C2CCCN2C(=O)CCNc2ncccn2)cc1 (stereo not drawn),1.66

row,Compound,Percent Effect [%]
1,Cn1nc(Cn2cccc2)c2c1CN(Cc1ccsc1)C2.O=C(O)C(F)(F)F,0.5842
2,Cl.c1cnc(N2CCCC(NCc3cccc4c3OCCO4)C2)nc1 (stereo not drawn),11.77
3,CCN(CC)S(=O)(=O)c1ccc2c(c1)N(Cc1ccccn1)C(=O)CS2,124.5
4,Cc1nn(C)cc1-c1ccnc(N(C)Cc2cccs2)n1,-35.4
5,Cc1n[nH]cc1CNc1ccc2c(c1)CN(C(=O)OC(C)(C)C)CC2,-19.63
6,N#CC1(NC(=O)c2nccc3ccccc23)CCC2(CC1)OCCO2,0.4939
7,O=C(CCc1ccsc1)NCC1CCN(c2ccccc2)C1 (stereo not drawn),-7.68
8,Cc1ccoc1C(=O)N1CC(C(=O)N2CCOCC2)C2(CCOCC2)C1 (stereo not drawn),-39.43
9,Cc1cc(NC2CCN(Cc3ccccn3)CC2)n2nc(C)c(C)c2n1,3.019
10,Cc1ccc(CC(=O)NCC(O)c2ccc(Cl)cc2Cl)cn1 (stereo not drawn),-14.52
11,CS(=O)(=O)N1CCC(NC(=O)COc2ccccc2Cl)CC1,111.5
12,COc1ccc(-c2noc(C3=NN(C)C(=O)CC3)n2)cc1OC,-3.216
13,Cc1cn[nH]c1C1COCCN1C(=O)c1ccc2[nH]nnc2c1 (stereo not drawn),120.8
14,Cc1csc([C@@H]2C[C@@H]3CCN(Cc4cnn(C)c4)C[C@H]3O2)n1,-7.419
15,CC(C)(C)n1ncc2c(=O)n(CC(=O)NCc3ccccc3)cnc21,3.953
16,CC(C)=CCC1(CO)CCCN(S(=O)(=O)N2CCCC2)C1 (stereo not drawn),-19.27
17,CC(C(=O)NCc1ccnc(OCC(F)(F)F)c1)n1cncn1 (stereo not drawn),8.582
18,CC(C)c1nnc(CN2C(=O)OC[C@@H]2C(C)C)o1,-6.188
19,Cc1cccc(Nc2cc(C3CCCN(CC(N)=O)C3)ccn2)n1.O=CO.O=CO (stereo not drawn),109.2
20,CN(Cc1cc2n(n1)CCN(C(=O)[C@H]1CCCO1)C2)Cc1nccs1,100.4
21,Cc1cnc(N2C[C@@H]3[C@@H](C2)OCC(=O)N3CCN(C)C)nc1.O=C(O)C(F)(F)F,-6.584
22,CN1CCN(Cc2ccccc2Cl)CC12CCC(=O)N(CC1CC1)CC2 (stereo not drawn),19.23
23,CCN(Cc1noc(CC(C)C)n1)Cc1ccccc1Cl,16.12
24,COc1nc2c(cc1C(=O)NCCCc1nnc(N)s1)CCC2,10.88
25,CC(C)(O)CCc1cccc(C(=O)NCc2nccs2)c1,1.829
26,Cn1ccnc1CN1CCN2C[C@H](Oc3cccc(F)c3)C[C@H]2C1.O=C(O)C(F)(F)F.O=C(O)C(F)(F)F,5.075

row,Compound,Percent Effect [%]
1,CNS(=O)(=O)c1ccc(CN2CCC(c3ccncc3)CC2)cc1,-2.48
2,Cn1ccc(NC(=O)CN2CCC(Oc3cnccn3)CC2)n1,107.4
3,O=C(Cc1csc(N2CCNC2=O)n1)NC1(c2ccccc2)CCC1,3.065
4,CC(C)CNC(=O)C1=NOC2(CCN(Cc3ccoc3)C2)C1 (stereo not drawn),98.99
5,Cc1cc(N2CCN(C(=O)CCc3scnc3C)CC2)cc(C)n1,13.55
6,Cn1cc(C#N)cc1C(=O)NC1(C#N)CCSCC1,-2.619
7,CC(C)c1nnc2n1CCN(C(=O)c1ccc(S(C)(=O)=O)cc1)C2,-9.775
8,Cc1cccc(OCC(=O)N(Cc2ccncc2)C2CC2)c1,-0.008091
9,CCc1nc(N)sc1C(=O)N1CCCC(COc2cccc(C)c2)C1 (stereo not drawn),-15.03
10,Cc1nc(C)n(CC2CCCCN2CC(=O)Nc2ccncc2)n1 (stereo not drawn),-2.552
11,O=C(CSc1ccc2c(c1)OCCO2)NS(=O)(=O)c1ccccc1Br,-0.599
12,CNC(=O)C1CCCN(c2nc(-c3ccco3)nc3c2CCNCC3)C1 (stereo not drawn),-9.477
13,CCOCC(O)CN1CCN(C(=O)c2ccnc(N(C)C)c2)CC1 (stereo not drawn),-11.71
14,CN(CCCNC(=O)c1cccc(OCC(N)=O)c1)CC(F)(F)F,0.5585
15,CN(C)CCNCC1CCOC(C)(C)C1 (stereo not drawn),114.8
16,Cn1ncc2c1C(COCC1CC1)N(C(=O)c1ccncn1)CC2.O=C(O)C(F)(F)F (stereo not drawn),6.391
17,CCOC(=O)C1CCCN(Cc2c[nH]nc2-c2cc3ccccc3o2)C1 (stereo not drawn),-24.88
18,NC(=O)CC1CCN(C(=O)NCc2ccc(-c3ccn[nH]3)cc2)CC1,131.5
19,NC(=O)c1c(SCCN2CCCCC2)sc2c(O)cc(=O)[nH]c12,88.72
20,Cn1c(=O)[nH]c(=O)n2c(CC(=O)Nc3ccccc3)cnc12,114.1
21,CN(C)CCN1CC(C(=O)NCc2cn3cccnc3n2)CC1=O (stereo not drawn),-11.69
22,COCCOC(=O)N1CC2=CC(C)(C)COc3ccc(OC)c(c32)C1,110
23,CC(NCc1ccccc1Br)c1ccc2[nH]c(=O)[nH]c2c1 (stereo not drawn),-2.776
24,O=C(NCC1CC1)c1n[nH]c2c1CNCC2.O=C(O)C(F)(F)F.O=C(O)C(F)(F)F,-32.44
25,Cn1cccc1C(=O)N1CCc2ccc(=O)n(C)c2CC1,85.33

# Reference: ChEMBL document CHEMBL3988442, “University of Dundee, Small-Polar-MMV Screening Library” (2021)
